Data on 40 compounds can be found in PubChem BioAssay (NCATS).

Each structure is given as a SMILES string. Inconclusive results are not listed. Unmarked numbers belong to inactive results. The source made the active and inactive calls. The call rests on the fitted dose curve; in most records, active means well fitted inhibition curve with a large enough effect; inconclusive means small, poorly fitted or top-dose-only effect; inactive means no such curve, though single readings can be large or run the other way.
On the % scale 0 is the no-effect control and ±100 the full control effect.

This assay is described as follows: Primary qHTS for inhibitors of nuclear receptor binding SET domain protein 2 (NSD2) in an RCH-ACV wild type WT cells (2C) (AID 1645877). Further: nearly all actives have a fitted effect of over 70% in size. The following applies: RCH-ACV (leukaemia line) NSD2 WT (2C) viability, CellTiter-Glo, 72 h; series mostly up to 44.9 µM; activity change, negative = cell killing: at the top concentration. The text has this:
Assay Provider: Jonathan D. Licht, MD
University of Florida College of Medicine, Gainesville, FL
Mutations in epigenetic regulators are common in relapsed pediatric acute lymphoblastic leukemia (ALL). Here, we uncovered the mechanism underlying the relapse of ALL driven by an activating mutation of the NSD2 histone methyltransferase (p.E1099K). […] Correction of this mutation restored glucocorticoid sensitivity. The transcriptional response to glucocorticoids was blocked in NSD2 mutant cells due to depressed glucocorticoid receptor (GR) levels and the failure of glucocorticoids to autoactivate GR expression. […] Pre-treatment of NSD2 p.E1099K cell lines and PDX samples with PRC2 inhibitors reversed glucocorticoid resistance in vitro and in vivo.
High-throughput drug screening of isogenic RCH-ACV cell lines was performed at the National Center for Advancing Translational Science (NCATS), National Institutes of Health as previously described (1). Briefly, isogenic RCH-ACV NSD2 p.E1099K mutant (9B) and WT cells (2C) were plated at 500 cells/well in a 1536-well plate with a 72-hour incubation with compounds prior to addition of CellTiter-Glo to assess cell viability. NCATS libraries screened include: NPC, MIPE 5.0, Kinase and NPACT. To determine compound activity in the qHTS assay, the concentration-response data for each sample was plotted and modeled by a four-parameter logistic fit yielding IC50 and efficacy (maximal response) values. The area under the curve (AUC) of the dose-response curve ensures both efficacy (magnitude of cell killing) and potency (concentration that elicits cell killing) are accounted for in the analysis of activity.
1. Tobie D Lee, Olivia W Lee, Kyle R Brimacombe, Lu Chen, Rajarshi Guha, Sabrina Lusvarghi, Bethilehem G Tebase, Carleen Klumpp-Thomas, Robert W Robey, Suresh V Ambudkar, Min Shen, Michael M Gottesman, Matthew D Hall. A High-Throughput Screen of a Library of Therapeutics Identifies Cytotoxic Substrates of P-glycoprotein. Mol Pharmacol. 2019, Nov;96(5):629-640.
Take `C=C(C)C(=O)O[C@H]1[C@@H]2[C@H](C)C(=O)O[C@@H]2C[C@@H](C)[C@@H]2C=CC(=O)[C@]21C`: the Potency is 1790 nM (active).
For the compound `C=C(C)[C@@H]1[C@H]2OC(=O)[C@H]1[C@]1(O)C[C@H]3O[C@]34C(=O)O[C@H]2[C@]14C`, the “activity change, negative = cell killing” value was 0.204%.
As for `CC(=O)O[C@H]1C(=O)[C@]2(C)C(O)C[C@H]3OC[C@@]3(OC(C)=O)[C@H]2[C@H](OC(=O)c2ccccc2)[C@]2(O)C[C@H](O)C(C)=C1C2(C)C` (stereo not given in full), the Potency was 5410 nM (active).
Regarding `O=C(NCCCNc1nc(Nc2ccc(N3CCOCC3)cc2)ncc1C1CC1)C1CCC1`, the Potency was 7420 nM (active).
Still for that read-out and setting: the same measure for `CC(=O)O[C@H]1C[C@@H](C)O[C@H]2O[C@@H]3CC4CC[C@@H]5C(CC[C@]6(C)[C@@H](C7=CC(=O)OC7)CC[C@]56O)[C@@]4(C=O)C[C@H]3O[C@]21O` (stereo not given in full): 68.2 nM (active); for `CC[C@@H](C)[C@H]1C(=O)O[C@H](C(C)C)C(=O)N(C)[C@@H](C(C)C)C(=O)O[C@H](C(C)C)C(=O)N(C)[C@@H](C(C)C)C(=O)O[C@H](C(C)C)C(=O)N1C`: 1530 nM (active); for `C=C1C(=O)O[C@@H]2[C@H]3C(=C)[C@@H](O)C[C@H]3C(=C)C[C@@H](O)[C@@H]12`: 6490 nM (active).
Turning to `CNc1ccc2oc(C[C@H]3O[C@@]4(CC[C@H]3C)O[C@H](C(C)C(=O)c3ccc[nH]3)[C@H](C)C[C@H]4C)nc2c1C(=O)O` (stereo not given in full), the Potency was 14500 nM (active).
`CO[C@H]1C[C@H](O[C@H]2CC[C@]3(C=O)[C@H]4CC[C@]5(C)[C@@H](C6=CC(=O)OC6)CC[C@]5(O)[C@@H]4CC[C@]3(O)C2)O[C@H](C)[C@H]1O`: the Potency is 89.3 nM (active).
On the same count and under the same terms, next, `CC1=CC(=O)[C@@H](O)[C@]2(C)C3[C@@H](O)[C@@H]4OC(=O)[C@@H]([C@H]4C)[C@]3(C)C(=O)C[C@@H]12` (stereo not given in full): 2260 nM (active); `CN1CN(c2ccccc2)C2(CCN(CCCC(=O)c3ccc(F)cc3)CC2)C1=O`: 25800 nM (active); `O=C1Nc2ccc3ncsc3c2/C1=C/c1cnc[nH]1`: 578 nM (active).
For the compound `CC1=C[C@H]2O[C@@H]3[C@H](O)[C@@H](O)[C@](C)([C@@]2(CO)C[C@@H]1O)[C@]31CO1`, the Potency was 515 nM (active).
On the same count and under the same terms, the same measure for `C/C=C(/C)C(=O)O[C@H]1[C@@H]2[C@H](C)C(=O)O[C@@H]2C[C@@H](C)[C@@H]2C=CC(=O)[C@]21C`: 10100 nM (active).
Still for that read-out and setting: the same measure for `CC[C@@]1(O)C(=O)OCc2c1cc1n(c2=O)Cc2cc3c(OC)cccc3nc2-1`: 10.1 nM (active); for `CC[C@@H]1C[C@H]2CC[C@H](O2)[C@H](C)C(=O)O[C@@H](C)C[C@@H]2CC[C@@H](O2)[C@@H](C)C(=O)O[C@H](CC)C[C@H]2CC[C@H](O2)[C@H](C)C(=O)O[C@@H](C)C[C@@H]2CC[C@@H](O2)[C@@H](C)C(=O)O1`: 21.6 nM (active).
Still for that read-out and setting: the same measure for `CC1Oc2cc3c(-c4c(O)cc(O)c5c(O)c6c(cc45)OC(C)C(C)C6=O)c(O)cc(O)c3c(O)c2C(=O)C1C` (stereo not given): 1160 nM (active).
For `CO[C@H]1[C@H](O)[C@H](O[C@H]2CC[C@]3(C=O)C4CC[C@]5(C)[C@H](C6=CC(=O)OC6)CC[C@]5(O)C4CC[C@@H]3C2)O[C@@H](C)[C@@H]1O` (stereo not given in full), the Potency is 44.7 nM (active).
On to `CCC1CN2CCC3(C(=O)Nc4cccc(O)c43)C2CC1/C(=C/OC)C(=O)OC` (stereo not given), for which the “activity change, negative = cell killing” value was -27.3% [at 17.3 µM].
Regarding `C[N@@+]1(CC2CC2)CC[C@]23c4c5ccc(O)c4O[C@H]2C(=O)CC[C@@]3(O)[C@H]1C5`, the compound was classed as inactive.
For `C[C@@H]1CCC/C=C/[C@H]2C[C@@H](O)C[C@@H]2[C@@H](O)/C=C/C(=O)O1`, the Potency is 409 nM (active).
Consider `C[C@H]1CCC[C@H](O)CCC/C=C/c2cc(O)cc(O)c2C(=O)O1`, for which the Potency was 14500 nM (active).
Same read-out and setting: the same measure for `CC(=O)OC[C@]12C[C@H](OC(=O)CC(C)C)C(C)=C[C@H]1O[C@@H]1[C@H](O)[C@@H](OC(C)=O)[C@@]2(C)[C@@]12CO2`: 10 nM (active); for `CC(=O)O[C@H]1C[C@]2(O)[C@@H]3CC[C@@H]4C[C@@H](O)CC[C@]4(C)[C@H]3CC[C@]2(C)[C@H]1c1ccc(=O)oc1`: 57.8 nM (active); for `N#Cc1cn([C@@H]2O[C@H](CO)[C@H](O)[C@@H]2O)c2ncnc(N)c12`: 7.3 nM (active).
The same measure, in the same setting: the same measure for `C[C@H]1O[C@@H](O[C@H]2CC[C@]3(CO)C4CC[C@]5(C)[C@@H](C6=CC(=O)OC6)CC[C@]5(O)[C@@H]4CC[C@H]3C2)[C@H](O)[C@H](O)[C@@H]1O[C@@H]1O[C@H](CO)[C@@H](O)[C@H](O)[C@H]1O` (stereo not given in full): 1080 nM (active); for `COc1cc2c(cc1F)C(c1ccccc1Cl)=Nc1c(n[nH]c1C)N2`: 1030 nM (active).
For the compound `CCCN(CCC)[C@@H]1CCc2ccc3[nH]c(C#N)cc3c2C1`, the “activity change, negative = cell killing” value was -11.6%.
As to `CCOP(=O)(OCC)Oc1ccc2c(C)cc(=O)oc2c1`, the “activity change, negative = cell killing” value is -26.3%.
Regarding `C[C@H]1C/C=C/[C@H]2[C@@H]3O[C@]3(C)[C@@H](C)[C@H]3[C@H](Cc4ccccc4)NC(=O)[C@]32OC(=O)O/C=C/[C@@](C)(O)C1=O`, the Potency is 502 nM (active).
Consider `Cc1c(N2C(=O)[C@@H]3[C@H](O)CCN3C2=O)ccc(C#N)c1Cl`, for which the “activity change, negative = cell killing” value is 1.19%.
Consider `CN1C2CCC1CC(OC(=O)N1Cc3ccccc3NC1=O)C2` (stereo not given), for which the compound was classed as inactive.
Turning to `CC1(C)C(=O)N(c2ccc(C#N)c(C(F)(F)F)c2)C(=S)N1c1ccc(C(N)=O)c(F)c1`, the “activity change, negative = cell killing” value was -22.4%.
Regarding `CC1CCCC(O)CCC/C=C/c2cc(O)cc(O)c2C(=O)O1` (stereo not given), the Potency is 11300 nM (active).
In the case of `C=CC(C)(C)C12C=C(O)C(=O)N3/C(=C\c4cnc[nH]4)C(=O)NC31N(OC)c1ccccc12` (stereo not given), the Potency was 10000 nM (active).
Take `COC1CC(OC2CCC3(C=O)C(CCC4C3CCC3(C)C(C5=CC(=O)OC5)CCC43O)C2)OC(C)C1O` (stereo not given): the Potency is 126 nM (active).
As to `C=CCN1CCC2(C)c3cc(O)ccc3C[C@H]1[C@H]2C`, the “activity change, negative = cell killing” value was -1.39%.
Same read-out and setting: the same measure for `CN1CCc2cc3c(cc2C1C1OC(=O)c2c1ccc1c2OCO1)OCO3` (stereo not given): 4.23%.
Same read-out and setting: the same measure for `COc1ccc2c3c4n(c2c1)[C@@H](C=C(C)C)OOC(C)(C)C[C@@H]4N1C(=O)[C@@H]2CCCN2C(=O)[C@]1(O)[C@H]3OCC=C(C)C`: -27.8% [at 17.3 µM].
As for `C[C@]12CC[C@H](O[C@@H]3O[C@H](CO)[C@@H](O)[C@H](O)[C@H]3O)CC1=CC[C@@H]1C2CC[C@]2(C)[C@@H](C3=CC(=O)OC3)CC[C@]12O` (stereo not given in full), the Potency is 5410 nM (active).
